Hits are enriched below; roughly 6.7% of the tested compounds scored in any of these assays.
C diff HTS: inhibitors of Clostridium difficile growth | Clostridium difficile clinical isolate growth, OD600, 24 h; hits give low values | growth activity, negative = inhibition, % at 16 µg/mL (by protocol) | 0.25% of 86,000 active;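 active = mean growth activity at or below -80% and every replicate also at or below -80%; inconclusive = mean at or below -80% but some replicate above -80%; inactive = mean growth activity above -80%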;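 also: 0% = DMSO wells and -100% = levofloxacin 16 µg/mL wells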
T cruzi growth-1: blocks T. cruzi growth in NIH3T3 culture; T. cruzi beta-gal in NIH3T3, GalScreen luminescence, 90 h; inhibition, % at 8.34 µM; 5.9% of 77,000 active;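 active = mean inhibition above about 93%, with at least 55% of replicates each passing it, limit read from the data, passing the limit was not always enough; inconclusive = only one of those two conditions holds; inactive = neither condition holds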
Pf Dd2 inh: inhibitors of Plasmodium falciparum Dd2 growth; P. falciparum Dd2 growth, SYBR Green, 72 h; hits give low values; activity change, % at 10 µM; 2.3% of 94,000 active; AID 1159554; in the data active = activity change below about -80%; inconclusive = no clear call, values can overlap the other calls
T cruzi growth-2: Trypanosoma cruzi proliferation inhibition; shares compounds with T cruzi growth-1; T. cruzi beta-gal in NIH3T3, GalScreen luminescence, 90 h; inhibition, % at 8.35 µM; 72% of 5,600 active;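 active = mean replicate inhibition above about 95% and at least 55% of replicates individually reaching it, limit read from the data; inconclusive = only one of the two criteria is met; inactive = neither criterion is met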
T cruzi growth-3: blocks T. cruzi growth in NIH3T3 host cells; T. cruzi beta-gal in NIH3T3, GalScreen luminescence, 90 h; 21% of 5,600 active; inhibition, % at 2.09 µM; shares compounds with T cruzi growth-1;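 active = mean inhibition above about 95%, with at least 55% of replicates also reaching it, limit read from the data; inconclusive = meets just one of the two conditions; inactive = meets neither condition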;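 also: plate controls were neutral control median for no effect and positive control median for full effect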
NIH3T3 tox: NIH/3T3 (mouse) viability loss | NIH/3T3 viability, CellTiter-Glo ATP luminescence, 90 h | 14% of 5,600 active | cytotoxicity (signal decrease), % at 8.35 µM | shares compounds with T cruzi growth-1;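 active = mean signal decrease across replicates above about 35% based on untreated-well scatter, with enough replicates individually passing, limit read from the data; inconclusive = no rule stated though some were filed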;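 also: 0% = median of neutral control wells and 100% = median of positive control wells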
NIH3T3 tox 2: cytotoxicity in mouse NIH/3T3 fibroblasts; inhibition, % at 24.9 µM; 56% of 5,600 active; AID 651744; NIH/3T3 viability, CellTiter-Glo ATP luminescence, 90 h; shares compounds with T cruzi growth-1;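 active = mean loss of cell viability signal at or above a set limit, and enough replicates individually reaching it; inconclusive = meets only the mean limit or only the replicate share; inactive = meets neither condition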;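 also: 0% = median of neutral control wells and 100% = median of positive control wells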
The depositor's hits bear a star; ? = inconclusive; / = not tested or not shown.

SMILES	C diff HTS	T cruzi growth-1	Pf Dd2 inh	T cruzi growth-2	T cruzi growth-3	NIH3T3 tox	NIH3T3 tox 2
COc1ccccc1-c1ccc([C@H]2[C@@H](CO)N3CCCCN(C(=O)CN4CCOCC4)C[C@H]23)cc1	-5.4	61.8	-32.7	/	/	/	/
CC(C)CC#Cc1ccc2c(c1)O[C@@H](CN(C)C(=O)NC1CCCC1)[C@@H](C)CN([C@H](C)CO)S2(=O)=O	-10.2	119.3*	-27.7	105.5*	93.8	-2.9	101.9*
C/C=C/c1ccc([C@@H]2[C@H]3CN(C(=O)Nc4ccc(F)cc4)CCCCN3[C@H]2CO)cc1	31.2	?	-11.0	112.1*	74.4	33.0	105.7*
C[C@H](CO)N1C[C@H](C)[C@H](CN(C)C(=O)c2ccc(F)cc2)Oc2cc(C3=CCCCC3)ccc2S1(=O)=O	3.6	111.5*	-39.3	101.4*	61.1	31.5	61.6*
COc1ccccc1NC(=O)N[C@@H]1CC[C@@H](CCNC(=O)Cc2ccccn2)O[C@@H]1CO	1.1	/	4.3	/	/	/	/
COc1ccc(CNC(=O)C[C@H]2CC[C@@H]3[C@@H](COc4ccc(NC(C)=O)cc4C(=O)N3C)O2)cc1	5.8	-14.2	-6.7	/	/	/	/
C[C@H]1CCCCO[C@@H](CN(C)C(=O)Nc2ccc3c(c2)OCO3)[C@@H](C)CN([C@@H](C)CO)C(=O)c2cc(NC(=O)NC3CCCCC3)ccc2O1	-16.3	117.7*	-46.7	112.7*	66.9	-2.6	-12.3
N#C[C@@H]1[C@H](c2ccc(C#CC3CCCCC3)cc2)[C@@H](CO)N1C(=O)Nc1ccc(F)cc1	-11.6	/	?	/	/	/	/
O=C(C[C@H]1CC[C@@H]2[C@H](COC[C@@H](O)CN2S(=O)(=O)c2ccc(F)cc2)O1)NCCN1CCCCC1	/	114.5*	-27.8	16.4	-28.1	-9.8	-19.4
CN1c2ccc(-c3ccc(F)cc3)cc2[C@@H]2[C@@H](CCN2C(=O)Cc2ccccn2)[C@@H]1CO	-12.8	56.3	-29.2	/	/	/	/
C[C@H](NC(=O)C[C@@H]1CC[C@H](NC(=O)C2CCOCC2)[C@@H](CO)O1)c1ccccc1	1.3	-11.7	-7.5	/	/	/	/
C[C@@H]1CN([C@@H](C)CO)S(=O)(=O)c2ccc(C#C[C@@H](C)O)cc2O[C@H]1CN(C)Cc1cccnc1	-6.3	36.1	-20.2	/	/	/	/
C[C@@H]1CCCCO[C@@H](CN(C)C(=O)Nc2cccc3ccccc23)[C@H](C)CN([C@@H](C)CO)C(=O)c2cc(NC(=O)Nc3ccc(C(F)(F)F)cc3)ccc2O1	2.9	52.2	-14.1	/	/	/	/
CNC[C@H]1Oc2cc(C#Cc3ccccc3OC)ccc2S(=O)(=O)N([C@@H](C)CO)C[C@@H]1C	2.9	102.6*	/	106.2*	67.6	?	104.4*
COc1ccccc1-c1ccc2c(c1)O[C@@H](CN(C)S(=O)(=O)c1ccc(F)cc1)[C@@H](C)CN([C@@H](C)CO)S2(=O)=O	5.2	102.8*	-73.0	109.1*	90.0	49.9*	45.4*
C[C@@H]1CCCCO[C@H](CN(C)CC2CCCCC2)[C@H](C)CN([C@H](C)CO)C(=O)c2cc(NC(=O)c3ccccc3)ccc2O1	1.8	118.0*	-77.0	113.5*	65.0	14.5	105.0*
C[C@@H]1CN([C@H](C)CO)C(=O)c2c(c3ccccc3n2C)-c2ccccc2CO[C@@H]1CN(C)C(=O)Nc1cccc(F)c1	/	29.8	-53.0	/	/	/	/
N#C[C@@H]1[C@@H](c2ccccc2)[C@H](CO)N1S(=O)(=O)c1ccc(F)cc1	-2.7	50.3	13.4	/	/	/	/
C[C@@H]1CCCCO[C@@H](CN(C)Cc2ccc3c(c2)OCO3)[C@H](C)CN([C@H](C)CO)C(=O)c2cc(NC(=O)Nc3ccccc3)ccc2O1	14.4	?	-78.6	99.5*	104.9*	11.9	104.2*
CNC(=O)C[C@@H]1CC[C@H]2[C@@H](COc3ccc(NC(=O)Nc4cccc(F)c4)cc3C(=O)N2C)O1	-3.4	21.4	-5.4	/	/	/	/
C[C@@H]1CN([C@H](C)CO)C(=O)CCCn2cc(nn2)CO[C@@H]1CN(C)S(=O)(=O)c1ccc2ccccc2c1	/	33.6	4.6	/	/	/	/
CN1c2ccc(-c3ccc(F)cc3)cc2[C@H]2[C@H](CCN2C(=O)Cc2ccccn2)[C@@H]1CO	-29.0	?	-67.0	110.3*	53.5	-35.8	-6.6
O=C(CCN1CCCCC1)N[C@@H]1CC[C@H](CCn2cc(-c3ccccc3)nn2)O[C@H]1CO	4.2	-55.8	-18.8	/	/	/	/
C[C@@H]1CN([C@H](C)CO)C(=O)c2cc(C#CC3CCCCC3)cnc2O[C@@H]1CN(C)S(=O)(=O)c1ccccc1	-1.9	?	-43.8	105.8*	75.9	11.9	91.1*
CO[C@H]1CN(C)C(=O)c2ccc(NS(C)(=O)=O)cc2OC[C@H](C)N(CCC(F)(F)F)C[C@H]1C	-4.8	36.2	3.5	/	/	/	/
SMILES	C diff HTS	T cruzi growth-1	Pf Dd2 inh	T cruzi growth-2	T cruzi growth-3	NIH3T3 tox	NIH3T3 tox 2
C[C@@H]1CCCCO[C@@H](CN(C)CC2CCCCC2)[C@H](C)CN([C@@H](C)CO)C(=O)c2cc(NC(=O)Nc3ccccc3)ccc2O1	12.1	104.8*	-71.3	101.0*	57.8	31.3	104.5*
C[C@H]1CN([C@@H](C)CO)C(=O)c2cc(NS(=O)(=O)c3ccc(F)cc3)ccc2O[C@@H]1CN(C)Cc1ccc(-c2ccccc2)cc1	18.3	?	23.7	106.1*	46.0	1.6	103.1*
O=C(Cc1cccnc1)N1CC2(C1)[C@@H](c1ccccc1)[C@@H](CO)N2C(=O)C1CCCCC1	-4.3	/	3.2	/	/	/	/
C[C@@H]1CCCCO[C@H](CN(C)C(=O)NC2CCCCC2)[C@H](C)CN([C@H](C)CO)C(=O)c2cc(NS(C)(=O)=O)ccc2O1	/	17.2	13.1	/	/	/	/
C[C@@H]1CN([C@@H](C)CO)C(=O)c2cc(-c3ccccc3F)cnc2O[C@@H]1CN(C)C	-0.2	-65.4	4.9	/	/	/	/
CCCNC(=O)N1[C@@H](CO)[C@@H](c2ccccc2)C12CN(C(=O)CC1CC1)C2	-10.0	/	7.0	/	/	/	/
O=C(C1CCC1)N1CCCCN2[C@H](C1)[C@H](c1ccc(C#CC3(O)CCCC3)cc1)[C@@H]2CO	-4.1	73.5	28.5	/	/	/	/
COc1cccc(S(=O)(=O)N[C@@H]2CC[C@H](CC(=O)NC3Cc4ccccc4C3)O[C@H]2CO)c1	/	-4.4	6.0	/	/	/	/
COc1ccc2c3c(n(C)c2c1)[C@@H](CO)N(Cc1ccncc1)CC31CCN(C(=O)C2CCC2)CC1	-3.7	/	-59.6	/	/	/	/
C[C@H]1CN([C@@H](C)CO)C(=O)c2cc(C#Cc3ccccc3F)cnc2O[C@@H]1CN(C)C(=O)Cc1ccncc1	2.1	95.2*	-74.7	?	48.0	-3.3	11.6
N#C[C@@H]1[C@H](c2ccccc2/C=C/c2ccccc2)[C@H](CO)N1S(=O)(=O)c1cccc(F)c1	-6.1	/	-27.4	/	/	/	/
Cc1ccc(S(=O)(=O)N(C)C[C@H]2Oc3ccc(NS(=O)(=O)c4cn(C)cn4)cc3C(=O)N([C@@H](C)CO)C[C@H]2C)cc1	/	-0.9	31.2	/	/	/	/

High-throughput results (PubChem BioAssay)
